High-throughput results (PubChem)
TRb-SRC2 inh = disrupts binding of human TR beta to SRC2. TRbeta-SRC2 peptide binding, fluorescence polarization; receptor liganded with 1 µM T3. hit rate 0.065% among 280,000. P10828. Potency, µM (series often up to 106 µM), for the others: top-dose activity change, negative = inhibition, actives largely listed as inhibitors;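 note: plate controls were bound peptide for no effect and peptide without receptor for full effect; nearly all actives have a fitted effect of over 50% in size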
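Decrease in fluorescence polarization of 20 nM Texas Red SRC2 coactivator peptide flagged inhibition of its binding to 0.6 uM TRb LBD; 1 uM T3 included, incubation 5 hr, ex 555/em 632 nm.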
WRN inhibitor = inhibitors of human WRN helicase; Q14191; WRN helicase unwinding, fluorescent forked duplex, kinetic; Potency, µM (highest dose often 114 µM), without a hit: at the highest dose activity change, negative = inhibition, usual class: inhibitors; hit rate 0.46% among 360,000; note: nearly all actives have a fitted effect of over 55% in size
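Fluorescence dequenching readout, ex 525 nm/em 598 nm, kinetic mode: forked duplex DNA (100 nM final) with adjacent fluorophore and quencher unwound by WRN (20 nM final) with 2 mM ATP. Compound preincubation 15 min, room temperature.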
TR SRC2 fluor cs = Texas Red fluorescence interference in TRb-SRC2 counter-screen | Potency, µM (highest dose often 106 µM), for inactives: top-dose fluorescence change, negative = quenching | AID 1479 | hit rate 0.29% among 280,000 | TRb/SRC2 Texas Red total fluorescence interference; active = well fitted curve in either direction with a large enough effect; inconclusive = small, poorly fitted or top-dose-only effect
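Human TRβ ligand-binding domain (0.6 uM) and Texas Red SRC2 peptide (20 nM) in Tris buffer with 1 uM T3 and 5% DMSO were incubated with pinned compound for 5 hr at ambient temperature. Total fluorescence was computed as S + 2P (555/632 nm).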
APE1 inh-1 = APE1 (human) endonuclease inhibition; AID 2517; P27695; recombinant APE1, TAMRA/BHQ-2 abasic DNA cleavage fluorescence; Potency, µM (top dose mostly 65.8 µM), for inactives: top-dose activity change, negative = inhibition, hits mostly inhibitors; hit rate 0.35% among 350,000;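 note: plate controls were vehicle for no effect and reference inhibitor for full effect; nearly all actives have a fitted effect of over 55% in size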
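Readout is kinetic fluorescence (ex 525, em 598 nm) from cleavage of 50 nM TAMRA/BHQ-2 THF abasic duplex by 0.75 nM APE1, compound added 15 min beforehand at RT.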
RECQ1 inh = RECQ1 (human) helicase inhibition; P46063; RECQ1 DNA unwinding, red fluorescence kinetic read; Potency, µM (highest dose often 57.3 µM), for inactives: at the top dose activity, negative = inhibition, actives largely listed as inhibitors; hit rate 0.54% among 240,000; AID 2549;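 note: plate controls were vehicle for no effect and no enzyme for full effect; nearly all actives have a fitted effect of over 30% in size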
Target sequence (P46063 whole entry, looked up): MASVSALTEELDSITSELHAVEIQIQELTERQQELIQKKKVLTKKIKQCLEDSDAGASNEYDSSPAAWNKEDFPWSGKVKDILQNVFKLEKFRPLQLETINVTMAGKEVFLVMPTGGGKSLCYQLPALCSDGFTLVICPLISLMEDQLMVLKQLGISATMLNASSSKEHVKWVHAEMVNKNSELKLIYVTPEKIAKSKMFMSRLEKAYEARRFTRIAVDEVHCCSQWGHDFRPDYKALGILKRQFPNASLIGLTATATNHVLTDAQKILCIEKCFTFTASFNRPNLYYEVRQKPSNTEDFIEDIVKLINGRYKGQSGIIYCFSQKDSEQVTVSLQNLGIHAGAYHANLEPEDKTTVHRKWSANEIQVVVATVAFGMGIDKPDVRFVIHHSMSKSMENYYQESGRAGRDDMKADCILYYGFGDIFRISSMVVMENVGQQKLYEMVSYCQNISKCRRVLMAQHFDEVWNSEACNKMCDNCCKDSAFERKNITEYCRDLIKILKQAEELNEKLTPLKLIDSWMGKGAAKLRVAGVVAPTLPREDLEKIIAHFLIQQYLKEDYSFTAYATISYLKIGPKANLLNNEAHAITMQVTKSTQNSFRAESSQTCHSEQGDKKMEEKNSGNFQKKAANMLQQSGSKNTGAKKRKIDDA
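RECQ1T1 50 nM; forked duplex (20 bp + 30-nt ss tails) 200 nM, ATP 2 mM final; pH 8.0, 2 mM MgCl2, 2.5 ug/ml poly(dI-dC); 15 min compound preincubation; discontinuous kinetic read over 2 h at RT.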
BLM helicase inh = inhibitors of human Bloom syndrome helicase BLM | recombinant BLM DNA unwinding, fluorescence dequenching | hit rate 0.2% among 350,000 | Potency, µM (titrated, usually from 56.1 µM), inactives show at the top dose activity change, negative = inhibition, most hits filed as inhibitors;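 note: plate controls were vehicle for no effect and no enzyme for full effect; nearly all actives have a fitted effect of over 35% in size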
APE1 dye cs = DNA dye displacement counter-screen activity | shares compounds with APE1 inh-1 | DNA fluorescent dye displacement counterscreen, fluorescence | Potency, µM (series often up to 28.5 µM), for inactives: at the highest dose activity change, negative = inhibition, usual class: inhibitors | hit rate 7% among 480 | AID 2564;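 note: loss of thiazole orange fluorescence as the dye is displaced from duplex DNA; 0% = ThO with dsDNA and no compound and -100% = ThO without dsDNA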
Endo IV inh = Endo IV (E. coli) inhibition counter-screen. AID 2565. hit rate 4% among 560. Potency, µM (doses to about 27.1 µM), for the others: at the top dose activity change, negative = inhibition, hits mostly inhibitors. E. coli Endo IV, fluorogenic AP-site DNA cleavage. shares compounds with APE1 inh-1;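 note: plate controls were uninhibited enzyme wells for no effect and no enzyme buffer wells for full effect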
APE1 inh-2 = APE1 (human) endonuclease inhibition, confirmation | shares compounds with APE1 inh-1 | purified APE1, fluorogenic abasic-site DNA cleavage | Potency, µM (highest dose often 57.1 µM), for the others: at the highest dose activity change, negative = inhibition, hits mostly inhibitors | hit rate 44% among 750 | AID 2572; note: nearly all actives have a fitted effect of over 30% in size
APE1 FP = APE1 (human) DNA binding inhibition, fluorescence polarization. AID 2573. Potency, µM (top dose mostly 28.5 µM), for inactives: at the highest dose activity, negative = inhibition, actives largely listed as inhibitors. hit rate 7% among 480. shares compounds with APE1 inh-1. APE1 binding to TAMRA-labelled double-stranded DNA, fluorescence polarization displacement
The depositor's hits bear a star; i = inactive; ? = inconclusive; . = no result given; ! = a repeat was not active; [ ] = remark or other dose. This is a sample that favours compounds with a hit; in the whole collection about 0.91% have one here. Unless noted, calls come from the whole dose curve; as a rule, active = well fitted curve in the direction sought with a large enough effect; inconclusive = small, poorly fitted or top-dose-only effect, or another doubt; inactive = no such curve, though single readings can be large; an effect the other way counts as inactive or inconclusive. Unless noted, % is set by controls: 0 for no effect and ±100 for the full control effect; potency is the fitted concentration of half-maximal effect.

SMILES	TRb-SRC2 inh	WRN inhibitor	TR SRC2 fluor cs	APE1 inh-1	RECQ1 inh	BLM helicase inh	APE1 inh-2	others
CCc1cccc(NC(=O)CN2C(=O)CCc3cc(S(=O)(=O)N4CCOCC4)ccc32)c1	2%	.	-1%	.	.	-1%	.
COc1cc(/C=C2/C(C)=C(C#N)c3nc(N)c(C#N)c(C)c32)ccc1OCC(=O)O	-1%	?	27%	?	?	-8%	.
CCCOc1ccc(Cl)cc1/C=C1/C(=O)ON=C1C	.	-28%	.	-17%	.	1%	.
O=C(O)c1cc(O)c2c(c1)C(=O)c1cc(O)cc(O)c1C2=O	2%	?	-10%	25µM*	?	-6%	14µM*	APE1 dye cs=13µM*;Endo IV inh=?;APE1 FP=5µM*
Cc1ccc2ccc(C(Nc3ccccn3)c3ccccc3)c(O)c2n1 (stereo unspecified)	-5%	-4%	-36%	-11%	-18%	-7%	.
O=C(OCC(=O)N1CCCCCC1)c1ccc(Cl)c(S(=O)(=O)N2CCCC2)c1	-2%	-28%	0%	?	-18%	-7%	?	APE1 dye cs=17%;Endo IV inh=8%;APE1 FP=-5%
O=C1CC(c2ccc(O)c(O)c2)Oc2cc(O)cc(O)c21 (stereo unspecified)	2%	?	-1%	13µM*	?	4%	?	APE1 dye cs=-8%;Endo IV inh=30%;APE1 FP=6%
CC1(C(=O)OCc2cc(=O)n3cc(Br)ccc3n2)CC1(Cl)Cl (stereo unspecified)	-2%	7%	0%	-5%	-1%	-4%	.
CCn1cc(C(=O)NCc2ccco2)c(=O)c2cc(F)c(N3CCN(C(=O)c4ccco4)CC3)cc21	4%	?	-4%	?	-26%	-22%	?
Nc1cc([N+](=O)[O-])ccc1N1C(=O)CCCC1=O	3%	-12%	-4%	?	i	-16%	?
NC(=O)C1CCN(C2CC(=O)NC2=O)CC1 (stereo unspecified)	1%	2%	-3%	?	-3%	-3%	?	APE1 dye cs=-5%;Endo IV inh=-1%;APE1 FP=9%
C=C(C)C(=O)OCCCCCCOc1ccc(C(=O)O)cc1	-10%	-10%[57.1 µM]	-2%	-3%	-4%	-16%	?
Cc1cc(C)c(C#N)c(SCC(=O)c2cccs2)n1	-5%	-22%	-4%	?	i	-12%	-23%
Cc1ccc(C)c(NC(=O)c2cc(S(=O)(=O)NCCc3ccccc3)ccc2F)c1	-1%	.	-2%	.	.	-7%	.
O=C(O)/C=C/c1ccc(O)c(O)c1	7%	2%	?	?	-6%	-10%	?	APE1 dye cs=-3%[57.1 µM];Endo IV inh=204%[57.1 µM];APE1 FP=5%[57.1 µM]
O=C(c1ccc(N2CCN(C(=O)c3ccc(F)cc3F)CC2)cc1)c1cccc(F)c1	.	-4%	.	-13%	.	-8%	.
Cc1c(C(=O)O)c(O)cc2c1C(=O)c1c(O)c([C@H]3O[C@H](CO)[C@@H](O)[C@H](O)[C@H]3O)c(O)c(O)c1C2=O	4%	.	9%	10µM*!	32µM*!	-11%	3.2µM*	APE1 dye cs=?;Endo IV inh=-118%[57.1 µM];APE1 FP=?
CC(=O)c1nn(-c2cccc(Br)c2)cc1C(=O)c1ccccc1	2%	4%	1%	?	i	-3%	-7%[24.4 µM]	APE1 dye cs=-7%;Endo IV inh=7%;APE1 FP=4%
